From PubChem
The list is not random: actives were taken first. Their share in the collection is about 1.3%.
GC-B act = GC-B (human) receptor activation. actives 0.11% (n = 370,000). P20594. HEK293-GC-B cells, CNP EC30, cGMP TR-FRET; 0% at EC30 CNP, 100% saturating CNP. activation, % at 10 µM. AID 1920062;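 active = activation at 10 µM reaching about 35% in either raw or pattern-adjusted values, limit read from the data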
GC-A act = GC-A (human) enzyme activation; HEK293 GC-A cells, cGMP TR-FRET, EC30 ANP; 0% at EC30 ANP, 100% saturating ANP; activation, % at 10 µM; actives 0.14% (n = 370,000); AID 1671463; in the data active = activation above about 40%
ADAM10 inh = ADAM10 inhibition, QFRET primary screen. O14672. recombinant ADAM10, EDANS/DABCYL FRET peptide cleavage, 3 h. inhibition, % at 7 µM. actives 0.62% (n = 370,000);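 active = inhibition above a per-campaign cutoff equal to the mean of compounds falling between control-based bounds plus 3 SD, cut at about 20% in these data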;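 note: 0% = DMSO wells while the 100% control is not disclosed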
ADAM17 inh = inhibits human ADAM17; recombinant ADAM17, EDANS/DABCYL FRET peptide cleavage; actives 0.83% (n = 370,000); inhibition, % at 6.95 µM; P78536; AID 720648;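 active = inhibition above the mean of compounds lying between control limits plus 3 SD, set per campaign, cut at about 8.5% in these data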;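 note: 0% = DMSO-only wells as the low control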
Target sequence (P78536 215-824 limits assumed): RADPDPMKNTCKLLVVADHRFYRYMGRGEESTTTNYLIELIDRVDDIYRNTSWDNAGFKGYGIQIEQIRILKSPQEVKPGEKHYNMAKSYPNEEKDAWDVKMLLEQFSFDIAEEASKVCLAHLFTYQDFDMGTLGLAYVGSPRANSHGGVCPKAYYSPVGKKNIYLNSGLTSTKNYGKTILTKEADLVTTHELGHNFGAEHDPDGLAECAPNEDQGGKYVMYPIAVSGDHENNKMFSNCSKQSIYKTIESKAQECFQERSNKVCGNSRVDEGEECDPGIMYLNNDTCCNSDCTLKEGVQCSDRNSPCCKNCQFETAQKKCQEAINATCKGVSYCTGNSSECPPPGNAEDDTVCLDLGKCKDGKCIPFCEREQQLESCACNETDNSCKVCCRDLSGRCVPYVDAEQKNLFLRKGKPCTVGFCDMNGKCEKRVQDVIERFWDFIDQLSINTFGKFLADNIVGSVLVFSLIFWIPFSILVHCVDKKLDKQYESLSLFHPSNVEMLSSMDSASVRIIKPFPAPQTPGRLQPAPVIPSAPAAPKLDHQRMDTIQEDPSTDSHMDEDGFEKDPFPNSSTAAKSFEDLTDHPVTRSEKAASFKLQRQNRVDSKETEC
ADAM10 confirm = confirmation of inhibitors of human ADAM10; inhibition, % at 6.95 µM; actives 1% (n = 2,100); AID 743208; shares compounds with ADAM10 inh; ADAM10 QFRET peptide cleavage, EDANS fluorescence;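 active = inhibition above about 20% chosen separately for each screening run, limit read from the data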;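 note: 0% = DMSO wells and 100% = marimastat wells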
ADAM17 counter = counter-screen for ADAM10 exosite inhibitors: inhibitors of human ADAM17; shares compounds with ADAM10 inh; ADAM17 QFRET peptide cleavage, EDANS fluorescence; inhibition, % at 6.95 µM; actives 0.5% (n = 2,100); AID 743214;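 active = mean triplicate inhibition above the solvent-only control wells' mean plus 3 SD, cut at about 12% in these data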;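 note: 0% = DMSO wells and 100% = marimastat wells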
ADAM10 ctr = inhibits human ADAM10 in ADAM17 exosite counter-screen | inhibition, % at 6.95 µM | AID 743256 | actives 47% (n = 2,900) | shares compounds with ADAM17 inh | recombinant ADAM10, EDANS/DABCYL FRET peptide cleavage, 3 h;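 active = mean inhibition over the triplicate runs exceeds the activity threshold set in the earlier primary screen, cut at about 20% in these data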;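 note: 0% = DMSO wells and 100% = marimastat wells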
ADAM17 confirm = confirmation of inhibitors of human ADAM17 | inhibition, % at 6.95 µM | recombinant ADAM17, EDANS/DABCYL QFRET peptide cleavage | shares compounds with ADAM17 inh | actives 65% (n = 2,900);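 active = mean inhibition across replicates above the hit cutoff set in the primary screen, cut at about 8.5% in these data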;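 note: 0% = DMSO wells and 100% = marimastat wells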
* hit, by the source's call; . = no result shown.

SMILES	GC-B act	GC-A act	ADAM10 inh	ADAM17 inh	ADAM10 confirm	ADAM17 counter	ADAM10 ctr	ADAM17 confirm
COC(=O)c1ccc(-n2c(C)cc(C(=O)COC(=O)CC3Sc4ccccc4NC3=O)c2C)cc1 (centres undefined)	2.0	4.4	7.0	5.9	.	.	.	.
Cc1cc(NC(=O)CS(=O)(=O)c2cn(Cc3cccc(Cl)c3)c3ccccc23)no1	-6.2	-8.1	20.1*	10.7*	0.2	0.5	11.0	7.2
CCOc1ccc(-c2[nH]ncc2-c2ccccc2)c(O)c1	-5.0	-4.4	5.6	1.3	.	.	.	.
COc1ccc(-n2c(SCC(=O)NNC(=S)Nc3ccccc3)nc3ccccc3c2=O)cc1	-3.3	-1.4	25.5*	12.3*	2.2	-0.1	12.3	8.6*
CC1CCCC(NC(=O)COC(=O)/C=C/c2ccc([N+](=O)[O-])cc2)C1C (centres undefined)	-1.4	0.5	-9.4	7.6	.	.	.	.
O=C(NCc1ccc(OC(F)(F)F)cc1)C1CC(c2c(Cl)cccc2Cl)=NO1 (centres undefined)	4.2	-1.7	20.8*	9.5*	1.6	0.4	23.9*	13.4*
CC(=O)NC(c1ccccc1)c1cc([N+](=O)[O-])c2cccnc2c1O (centres undefined)	0.8	1.4	14.9	-0.3	.	.	.	.
OC(c1ccc(Cl)c(Cl)c1)c1ncc(-c2ccc(C(F)(F)F)cc2)[nH]1 (centres undefined)	3.3	-3.5	26.3*	9.0*	7.6	1.8	29.6*	14.7*
OC(c1cccc(Cl)c1)c1ncc(-c2ccc(Oc3ccccc3)cc2)[nH]1 (centres undefined)	0.4	0.2	24.7*	11.2*	9.5	4.2	41.8*	21.0*
CCOc1ccc(-n2c(SCC(=O)Nc3ccc(S(=O)(=O)Nc4cc(C)nc(C)n4)cc3)nnc2-c2ccc(OC)cc2)cc1	3.6	-0.5	0.9	2.5	.	.	.	.
C[C@@H]1CN([C@@H](C)CO)C(=O)c2cc(NC(=O)Nc3ccc(F)cc3)ccc2O[C@@H]1CN(C)Cc1ccc(Oc2ccccc2)cc1	-0.2	0.0	24.2*	11.1*	18.8	7.2	48.2*	23.2*
CCNC(=O)C1(C)CCCN(Cc2cccc3c2OCCO3)C1 (centres undefined)	-4.7	-1.9	-0.8	0.4	.	.	.	.
COC(=O)c1ccc(COC(=O)CNC(=O)c2ccc(-c3ccccc3)cc2)cc1	2.7	3.8	-5.4	-0.6	.	.	.	.
O=C1NC[C@H](c2ccccc2)OC(=O)[C@H](Cc2ccc(F)cc2)CC/C=C/C[C@H]1CC(=O)N(CCO)Cc1ccccc1	3.1	-8.4	24.1*	16.9*	2.6	0.5	21.8*	10.7*
Cc1sc2ncnc(N3CCC(C(=O)N(C)CC(=O)Nc4ccc(Cl)c(C(F)(F)F)c4)CC3)c2c1C	-2.9	-3.7	22.7*	11.6*	8.4	2.3	47.8*	25.0*
CC(C)c1ccc(NC(=O)c2cc(S(=O)(=O)NCC3COc4ccccc4O3)ccc2F)cc1 (centres undefined)	2.2	-1.8	20.7*	10.0*	9.9	3.9	38.0*	25.6*
COc1ccc(S(=O)(=O)n2ccnc2C)c(C)c1C	4.9	-3.4	-1.8	-3.0	.	.	.	.
